In PubChem BioAssay (Tox21):
Results filed as inconclusive are left out. The source made the active and inactive calls. Calls follow the shape of the dose curve; as a rule, active = well fitted inhibition curve with a large enough effect in the repeat runs; inconclusive = weak or mixed curves; inactive = no such curve, though single readings can be large or run the other way.

target: Cytochrome P450 2C9 (Homo sapiens) (UniProt P11712); test: Cytochrome P450 Family 2 Subfamily C Member 9 (CYP2C9) small molecule antagonists: luciferase reporter qHTS assay (AID 1671198); conditions: P450-Glo CYP2C9 enzyme assay, luciferin luminescence; series mostly up to 115 µM; activity change, negative = inhibition: at the top concentration; also: nearly all actives have a fitted effect of over 50% in size
Source text: U.S. Tox21 Program National Center for Advancing Translational Sciences [NCATS] U.S. Environmental Protection Agency [EPA] National Institutes of Environmental Health Sciences [NIEHS] National Toxicology Program [NTP] U.S. Food and Drug Administration [FDA] Tox21 Assay Overview: Cytochrome P450 (CYP) enzymes are membrane-bound hemeproteins that play a key role in metabolism of drugs and xenobiotics. Evaluation of the effect of chemicals on CYP isozymes is useful to minimize the adverse drug reactions and toxicities in drug development process. Tox21 chemicals were tested for their effect on CYP enzyme activities by using P450-Glo (TM) screening systems (Promega Corporation, Madison, WI). These systems provide a luminescent method containing proluciferin substrates and are converted to luciferin products by CYP isozymes. The luciferin products formed are detected with a luciferin detection reagent, and the amount of light produced is proportional to CYP activity. P450-Glo (TM) CYP2C9 screening system (Catalog. No. V9790) was used to detect the compounds that interfere in CYP2C9 activity.
Tox21 Assay Protocol Summary: Two ul of enzyme-substrate mix was dispensed into medium binding white/solid 1536-well plates (Greiner Bio-One North America Inc., Monroe, NC) using a BioRaptr Flying Reagent Dispenser (FRD, Beckman Coulter, Brea, CA). […] The assay plates were incubated at room temperature for 10 min. Then 2 ul of NADPH regeneration solution was added to each well of the assay plates using an FRD and incubated at 37C for 1 h. The reaction was stopped by adding 4 ul of detection reagent using an FRD and after 20 min incubation at room temperature the luminescence signal was measured using a ViewLux plate reader (Perkin Elmer, Shelton, CT). Data were expressed as relative luminescence units.
% is scaled to controls: 0 for no effect and ±100 for the full control effect; potency is read from the fitted curve at half-maximal effect.

Chain of Cytochrome P450 2C9 (Homo sapiens) (P11712 whole entry, looked up): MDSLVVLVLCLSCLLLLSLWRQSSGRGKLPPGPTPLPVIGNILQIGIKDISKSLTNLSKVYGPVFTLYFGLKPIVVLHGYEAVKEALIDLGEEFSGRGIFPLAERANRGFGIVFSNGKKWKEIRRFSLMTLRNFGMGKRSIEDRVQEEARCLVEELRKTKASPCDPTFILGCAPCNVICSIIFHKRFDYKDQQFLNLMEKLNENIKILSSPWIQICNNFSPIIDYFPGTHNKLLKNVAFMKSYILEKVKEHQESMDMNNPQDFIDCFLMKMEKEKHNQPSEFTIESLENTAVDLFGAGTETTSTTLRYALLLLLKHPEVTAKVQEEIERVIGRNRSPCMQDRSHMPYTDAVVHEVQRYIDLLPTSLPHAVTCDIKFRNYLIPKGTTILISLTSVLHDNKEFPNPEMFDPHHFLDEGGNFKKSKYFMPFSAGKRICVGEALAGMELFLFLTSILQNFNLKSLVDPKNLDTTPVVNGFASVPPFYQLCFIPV

SMILES | Potency | activity change, negative = inhibition
CC(Cc1cccc(C(F)(F)F)c1)NCCOC(=O)c1ccccc1 (stereo not given) | 27.5 µM (active) | –
CCCCC(CC)COCCCN (stereo not given) | 35.2 µM (active) | –
CCCCCCCCCCCCCCCCCBr | – | 0.482% [at 23.6 µM] (inactive)
CN1CCC(=C2c3ccccc3CCc3sccc32)CC1 | – | -2.03% [at 53 µM] (inactive)
CCOC(=O)[C@H](CCc1ccccc1)N[C@H]1CCc2ccccc2N(CC(=O)O)C1=O | 8.71 µM (active) | –
CCC(C)N(C)C(=O)c1cc2ccccc2c(-c2ccccc2Cl)n1 (stereo not given) | 20.5 µM (active) | –
O=C(/C=C/c1ccc(O)c(O)c1)O[C@@H]1C[C@](O)(C(=O)O)C[C@@H](O)[C@H]1O | – | -13% (inactive)
OCCC1CCCCN1 (stereo not given) | – | -16.6% (inactive)
CCCCOC(O)CC (stereo not given) | – | -7.94% (inactive)
Oc1ccc(Sc2ccc(O)cc2)cc1 | – | 11.2% (inactive)
CC(C)(C)c1ccc(S)cc1 | 31.7 µM (active) | –
CC1=CCC(C(C)C)C=C1 (stereo not given) | 50.2 µM (active) | –
C=CC(C)(CCC=C(C)C)OC(=O)c1ccccc1 (stereo not given) | 17.8 µM (active) | –
O=[N+]([O-])c1cccc(Cl)c1Cl | – | 1.88% (inactive)
CC(C)(C)c1cc(CO)cc(C(C)(C)C)c1O | 32.3 µM (active) | –
Cc1nc2ccccc2n1Cc1ccc(Cl)cc1 | 13.8 µM (active) | –
COC(=O)CSc1cc(N=c2sc(=O)n3n2CCCC3)c(F)cc1Cl | 8.94 µM (active) | –
C1CCC2OC2C1 (stereo not given) | – | -12.2% (inactive)
Cc1cc(CC(=O)O)c(C)n1-c1ccc(Cl)cc1 | 15.5 µM (active) | –
Cc1ccc(C(C)c2ccc(C)c(C)c2)cc1C | 11.2 µM (active) | –

SMILES | Potency | activity change, negative = inhibition
CC(C)(Oc1ccc(Cl)cc1)C(=O)OCCCOC(=O)C(C)(C)Oc1ccc(Cl)cc1 | 5.49 µM (active) | –
CC1CCc2cc(F)cc3c(=O)c(C(=O)O)cn1c23 (stereo not given) | – | -2.99% [at 53 µM] (inactive)
CC/C(=C\C(=N/O)C(N)=O)C(C)[N+](=O)[O-] (stereo not given) | – | -2.03% (inactive)
NC1CCN(c2nc3c(cc2F)c(=O)c(C(=O)O)cn3-c2ccc(F)cc2F)C1 (stereo not given) | – | 0.228% [at 53 µM] (inactive)
CC(=O)O[C@H]1C[C@@H]2CC[C@@H]3[C@H](CC[C@@]4(C)[C@H]3C[C@H]([N+]3(C)CCCCC3)[C@@H]4OC(C)=O)[C@@]2(C)C[C@@H]1N1CCCCC1 | – | -2.45% [at 53 µM] (inactive)
O=C1CCCCCO1 | – | -6.71% (inactive)
CCCCCCCC/C=C\CCCCCCCC(N)=O | – | -11.9% (inactive)
Cc1cc(C)c(S(=O)(=O)O)cc1N=Nc1cc(S(=O)(=O)O)c2ccccc2c1O | 63.3 µM (active) | –
Cc1c(Cn2ccnc2)c2ccccc2n1CCC(=O)O | 3.09 µM (active) | –
COCCO | – | -15.9% (inactive)
CCCc1ccccc1 | – | -7.87% (inactive)
CCCCCC(CO)CCC (stereo not given) | – | -26.8% (inactive)
CCOc1ccc2[nH]cc(C(=O)NCc3ccccc3)c(=O)c2n1 | 25.2 µM (active) | –
NC(N)=N/N=C/c1c(Cl)cccc1Cl | – | 35.7% [at 53 µM] (inactive)
CC(C)NCC(O)c1cc(O)cc(O)c1 (stereo not given) | – | -13.8% [at 53 µM] (inactive)
O=[N+]([O-])c1cc[n+]([O-])cc1 | 39.9 µM (active) | –
Cn1c(N)nc2nc[nH]c2c1=O | – | -14.9% (inactive)
N#CCc1cccc(C(F)(F)F)c1 | – | -6.48% (inactive)
CCN1CCC[C@H]1CNC(=O)c1c(OC)ccc(Br)c1OC | – | 2.96% [at 53 µM] (inactive)
COc1ccc([C@@H]2Sc3ccccc3N(CCN(C)C)C(=O)[C@@H]2OC(C)=O)cc1 | – | -12.7% [at 53 µM] (inactive)
